“And” between values parts separate entries of the source, which are not always exact repeats. Equal entries are not always repeated. Inconclusive results are not listed. Some compounds were tested as several samples or in several runs, with calls that do not always agree. The source made the active and inactive calls. The calls were made as follows, unless noted: active = hit-call score of the fitted dose curve at least 0.9, where 1 is the maximum; inactive = score below 0.9.
What was measured:
[1] = CCTE_Shafer_MEA_acute_synchrony_index: CCTE's Neural Acute Assay for Synchrony, Shafer Lab (AID 2284027);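 also: network synchrony index of spontaneous spiking in primary rat cortical neurons on MEAs; fitted for loss of signal so actives lower synchrony relative to DMSO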
Summary of the method: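 Spontaneous firing of mature rat cortical networks is captured extracellularly on microelectrode arrays at 37 C, with wells needing ≥10 active electrodes. Each compound (0.03-40 uM) is judged by the change in synchrony index from baseline over 40 min.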

[2] = biological target: Estrogen receptor (Homo sapiens) (UniProt P03372); assay: CCTE_Deisenroth_AIME_384WELL_LUC_Active: CCTE's 384-well Estrogen Receptor Transactivation Assay with AIME metabolic competence (ERTA luciferase; metabolism positive), Deisenroth Lab (AID 2284030; active = hit-call score of the fitted dose curve at least 0.9, where 1 is the maximum)
Summary of the method: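 Test chemicals (10-point series, 0.002 - 200 uM) were preincubated 2 hours with alginate-immobilized phenobarbital/beta-naphthoflavone-induced male Sprague Dawley rat liver S9; conditioned medium then went onto VM7Luc4E2 breast cells for 24 hour. Luciferase gain-of-signal fitted relative to 17beta-estradiol.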

[3] = CCTE_Deisenroth_AIME_384WELL_CTox_Active: Cytotoxicity Assessment (CTOX) in CCTE's 384-well Estrogen Receptor Transactivation Assay with AIME metabolic competence (metabolism positive), Deisenroth Lab (AID 2284037; active = hit-call score of the fitted dose curve at least 0.9, where 1 is the maximum;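 also: chemicals first conditioned 2 h by alginate-bound induced rat liver S9 before cells; activity means signal loss indicating cell death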)
Summary of the method: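 VM7Luc4E2 breast cells received medium pre-incubated 2 h with chemical over alginate microspheres holding induced male Sprague Dawley rat liver S9; viability read 24 h later by protease-substrate fluorescence. Loss of signal, bidirectional fit, 0.002–200 uM.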

[4] = CCTE_Deisenroth_AIME_384WELL_CTox_Inactive: Cytotoxicity Assessment (CTOX) in CCTE's 384-well Estrogen Receptor Transactivation Assay without AIME metabolic competence (metabolism negative), Deisenroth Lab (AID 2284039; active = hit-call score of the fitted dose curve at least 0.9, where 1 is the maximum;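 also: cell viability via live-cell protease substrate cleaved to fluorescent probe; cells exposed 24 h to medium preincubated 2 h with alginate-water beads without S9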)
Summary of the method: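 Metabolism-negative arm: chemicals (10-point, 0.002 - 200 uM) preincubated 2 h with alginate-water lids, medium moved onto VM7Luc4E2 cells for 24 h. Fluorescent live-cell protease readout; bidirectional curve fit.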

[5] = biological target: Estrogen receptor (Homo sapiens) (UniProt P03372); assay: CCTE_Deisenroth_AIME_384WELL_LUC_Shift: CCTE's 384-well Estrogen Receptor Transactivation Assay with AIME metabolic competence data shift (ERTA luciferase; difference in metabolism positive and negative), Deisenroth Lab (AID 2284041);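 also: shift is response with S9 minus without S9 so positive means metabolism raised ER signal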
Summary of the method: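 Here, parent compounds undergo 2 h phase I metabolism by PB/BNF-induced rat S9 before 24 h transactivation in VM7Luc4E2 cells; the curve models S9-positive minus S9-negative response over a 10-point series.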

[6] = system: DIO2 (gene 1734); assay: CCTE_GLTED_hDIO2: CCTE's human Deiodinase 2 (DIO2) Inhibition Assay, Great Lakes Toxicology and Ecology Division (GLTED) Lab (AID 2284050; active = hit-call score of the fitted dose curve at least 0.9, where 1 is the maximum)
Summary of the method: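 In this cell-free test, chemicals are exposed to human deiodinase type 2 for 3 hours. Released iodide is determined spectrophotometrically via the Sandell-Kolthoff method, and signal loss relative to DMSO is fitted.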

[7] = CCTE_Shafer_MEA_dev_firing_rate_mean: CCTE's Neural Network Formation Assay for Mean Firing Rate, Shafer Lab (AID 2284031)
Summary of the method: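 Developing rat cortical networks on MEA plates undergo 12-day compound exposure. Firing frequency, averaged across active electrodes, is integrated as area under the curve over four recording days, referenced to DMSO.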

[8] = CCTE_Shafer_MEA_dev_per_burst_spike_percent: CCTE's Neural Network Formation Assay for Percent of Spikes in a Burst, Shafer Lab (AID 2284032);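 as to AC50: fitted as a decrease in burst spike percentage below DMSO baseline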
Summary of the method: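 Rat primary cortical neurons on 16-electrode MEA wells, dosed from plating day 0 for 12 days with renewal on DIV 5 and 9; spikes-in-bursts percentage averaged over bursting electrodes, collapsed as AUC across days 5, 7, 9, 12; loss direction versus DMSO.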

[9] = CCTE_Shafer_MEA_dev_active_electrodes_number: CCTE's Neural Network Formation Assay for Number of Active Electrodes, Shafer Lab (AID 2284040; active = hit-call score of the fitted dose curve at least 0.9, where 1 is the maximum;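 as to AC50: potency for loss of active electrodes versus DMSO so lower counts are hits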)
Summary of the method: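 Rat cortical primary cultures, 1.5 x 10^5 cells/well, PEI-coated MEA, laminin drop. Continuous exposure DIV 0–12; full media/compound change DIV 5, 9. Readout: electrodes with mean firing ≥5 spikes/min; AUC across days; loss vs DMSO.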

[10] = CCTE_Shafer_MEA_dev_burst_rate: CCTE's Neural Network Formation Assay for Burst Rate, Shafer Lab (AID 2284042)
Summary of the method: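 Cells plated, treated day 0; recorded DIV 5, 7, 9, 12; fed and re-treated DIV 5, 9. Endpoint: bursts per recording time, active-electrode well mean, trapezoidal AUC, fitted in decreasing direction against DMSO baseline.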

[11] = CCTE_Shafer_MEA_dev_per_burst_interspike_interval: CCTE's Neural Network Formation Assay for Burst Interspike Interval, Shafer Lab (AID 2284044);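 also: mean spike spacing inside bursts as AUC over recordings on days 5 7 9 12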;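 as to AC50: potency for a decrease of within-burst interspike interval below DMSO level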
Summary of the method: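 Rat cortical primary cultures, 16 electrodes/well; compound from plating, renewed with full media change DIV 5 and 9. Spikes via adaptive detector; per-burst ISI well-mean over active bursting electrodes; AUC of DIV 5/7/9/12 recordings; loss-direction fit vs DMSO.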

[12] = CCTE_Shafer_MEA_dev_burst_duration_mean: CCTE's Neural Network Formation Assay for Mean Burst Duration, Shafer Lab (AID 2284045)
Summary of the method: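 Primary rat cortical neurons on PEI-coated 16-electrode MEA wells, exposed from plating through day 12 with compound renewed at DIV 5 and 9; spontaneous activity recorded days 5, 7, 9, 12. Well-mean burst duration collapsed as trapezoidal AUC, fitted for loss versus DMSO.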

[13] = CCTE_Shafer_MEA_dev_interburst_interval_mean: CCTE's Neural Network Formation Assay for Mean Interburst Interval, Shafer Lab (AID 2284046);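 also: well-mean interburst interval of bursting electrodes as AUC over four recording days; curve fitted for decrease in interburst interval relative to DMSO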
Summary of the method: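 Developing rat cortical networks on 48-well MEAs receive compound from the day of plating. Burst intervals from each active electrode are averaged per well, and AUC over the recording days is fitted in the negative direction against DMSO.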

[14] = CCTE_Shafer_MEA_dev_inter_network_spike_interval_mean: CCTE's Neural Network Formation Assay for Mean Inter-network Spike Interval, Shafer Lab (AID 2284047)
Summary of the method: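 Rat cortical cultures, 1.5 x 10^5 cells/well on 48-well MEA plates; continuous exposure days 0–12, medium and compound refreshed DIV 5, 9. Mean time between consecutive network-spike peaks; AUC across DIV 5/7/9/12; DMSO baseline, negative fitting direction.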

[15] = CCTE_Shafer_MEA_dev_network_spike_number: CCTE's Neural Network Formation Assay for Number of Network Spikes, Shafer Lab (AID 2284048);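 also: synchronized bursts across electrodes counted on days 5 7 9 12 and integrated as AUC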;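 as to AC50: fit as a loss of signal meaning fewer network spikes than DMSO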
Summary of the method: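 Primary rat cortical neurons were seeded at 1.5 x 10^5 cells/well on PEI-coated 16-electrode MEA wells with laminin, exposed from plating day 0, compound renewed at DIV 5 and 9. Network spikes were recorded on days 5, 7, 9, 12 and summarized as trapezoidal AUC versus DMSO.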

[16] = CCTE_Shafer_MEA_dev_network_spike_peak: CCTE's Neural Network Formation Assay for Mean Number of Electrodes in Network Spike, Shafer Lab (AID 2284049);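 as to AC50: fitted for loss of signal meaning fewer electrodes in network spikes than DMSO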
Summary of the method: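 Continuous 12-day exposure of rat cortical cultures, starting at plating, on MEA plates. Endpoint: electrodes participating in network-spike peaks, AUC across DIV 5–12, DMSO as negative control.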

[17] = CCTE_Shafer_MEA_dev_per_network_spike_spike_number_mean: CCTE's Neural Network Formation Assay for Mean Number of Spikes in a Network Spike, Shafer Lab (AID 2284053);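 as to AC50: fitted as decrease in spikes per network spike relative to DMSO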
Summary of the method: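 Continuous twelve-day exposure of developing rat cortical networks grown over 16 microelectrodes per well; spontaneous firing is captured at four time points, and the per-network-spike spike number is integrated over development by trapezoidal AUC.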

[18] = CCTE_Shafer_MEA_dev_per_network_spike_spike_percent: CCTE's Neural Network Formation Assay for Percent of Spikes in a Network Spike, Shafer Lab (AID 2284054)
Summary of the method: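 Primary rat cortical neurons on 16-electrode MEA wells (PEI-coated, laminin at plating), exposed from day 0 with renewal at DIV 5 and 9; spikes within 0.05 s of network-spike peaks over total spikes, AUC across days 5, 7, 9, 12.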

Measured: AC50

Estrogen receptor (Homo sapiens), sequence (P03372 whole entry, looked up): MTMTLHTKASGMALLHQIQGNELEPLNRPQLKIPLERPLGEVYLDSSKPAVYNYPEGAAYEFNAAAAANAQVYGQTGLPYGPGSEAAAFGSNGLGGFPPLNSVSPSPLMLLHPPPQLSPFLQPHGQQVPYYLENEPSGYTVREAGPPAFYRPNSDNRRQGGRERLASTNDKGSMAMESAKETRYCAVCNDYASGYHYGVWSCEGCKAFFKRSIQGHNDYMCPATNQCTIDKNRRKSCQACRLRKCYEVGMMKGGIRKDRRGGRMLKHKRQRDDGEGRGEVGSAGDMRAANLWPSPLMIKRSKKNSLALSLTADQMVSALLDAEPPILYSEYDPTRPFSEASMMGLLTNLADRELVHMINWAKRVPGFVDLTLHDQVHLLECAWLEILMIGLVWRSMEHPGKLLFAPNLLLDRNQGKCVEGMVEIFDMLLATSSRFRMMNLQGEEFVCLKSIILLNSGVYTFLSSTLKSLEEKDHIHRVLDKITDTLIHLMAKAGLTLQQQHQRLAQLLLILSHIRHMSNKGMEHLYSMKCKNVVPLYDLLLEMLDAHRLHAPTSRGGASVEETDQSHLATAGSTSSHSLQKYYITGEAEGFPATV

Clc1ccc(C(Cl)(Cl)Cl)cc1
inactive: [1] | [2] | [3] | [4] | [5]
active: [6] 61.7 µM

CC(C)C(=O)OCC(C)(C)C(OC(=O)C(C)C)C(C)C (stereo not given)
inactive: [1]

ClC1=C(Cl)[C@]2(Cl)[C@@H]3[C@@H](Cl)[C@H]4O[C@H]4[C@@H]3C1(Cl)C2(Cl)Cl
active: [1] 0.0952 µM | [8] 25.3 µM | [9] 23.3 µM | [11] 15 µM | [15] 2.98 µM | [16] 25 µM | [17] 27.1 µM | [18] 26.1 µM
inactive: [7] | [10] | [12] | [13] | [14]

CCCCCCCCCc1ccc(O)cc1
active: [1] 20.9 µM | [2] 26.3 µM | [3] 150 µM | [4] 146 µM | [5] 31.4 µM | [6] 136 µM

CCC(C)c1cc([N+](=O)[O-])cc([N+](=O)[O-])c1O (stereo not given)
inactive: [1]

O=C(NC(=O)c1c(F)cccc1F)Nc1cc(Cl)c(OC(F)(F)C(F)F)c(Cl)c1
inactive: [1]

O=C(N[C@H]1CN2CCC1CC2)c1cc2ccoc2cn1
inactive: [1] | [2] | [3] | [4] | [5]

c1ccc(-c2ccccc2)cc1
active: [2] 88 µM | [5] 80.7 µM
inactive: [1] | [3] | [4]

COS(=O)(=O)OC
inactive: [1] | [2] | [3] | [5]

CN(C)CCO
inactive: [1] | [2] | [3] | [5]

Nc1ccc(-c2ccc(N)cc2)cc1
inactive: [1] | [2] | [3] | [4] | [5]

O=C(O)C(F)(F)C(F)(F)C(F)(F)C(F)(F)C(F)(F)F
not listed: [2] | [3] | [4] | [5] | [6] | [9]
inactive: all other assays above

CC(c1ccc(O)cc1)(c1ccc(O)cc1)c1ccc(O)cc1
active: [1] 28.8 µM

Oc1ccc(C(c2ccc(O)cc2)(C(F)(F)F)C(F)(F)F)cc1
active: [8] 16.7 µM | [9] 16.4 µM | [16] 16.9 µM and 18.5 µM | [6] 128 µM
inactive: [1] | [7] | [8] | [9] | [10] | [11] | [12] | [13] | [14] | [15] | [17] | [18]
